# Assay results published in PubChem BioAssay AID1159580 (chemical genetic matrix, 2015).
# Several values for one entry are separate records, joined by “and”; a condition that tells them apart may be missing. Equal values may be shown once. Screen size: about 5,500 compounds; about 2,000 (36%) were called active. Roughly 18% stayed inconclusive and do not appear here. The list shows a part of the results. A number with no mark means an inactive call. No stated cut-off is given here; in the data, active means normalized growth mostly below about 0.91 (no sharp cut-off); inconclusive means no clear call, values can overlap the other calls; inactive means mostly above about 0.92.
# Assay: chemical genetic growth profiling, strain panel (AID 1159580);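 further: tested at 20 µM; growth read once vehicle control cultures reached saturation at 30 °C; 1 = growth at the plate median or of vehicle wells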
# Conditions: S. cerevisiae deletion strains, growth OD
smiles,measurement,setting,value
COc1cc2occc2c2oc(=O)ccc12,normalized growth,"locus YAL021C, strain ccr4, stronger effect = lower value",1.01
same,normalized growth,"locus YAL026C, strain drs2, stronger effect = lower value",0.984
same,normalized growth,"locus YAL030W, strain snc1, stronger effect = lower value",1.01
same,normalized growth,"locus YBL061C, strain skt5, stronger effect = lower value",0.992
same,normalized growth,"locus YBR009C, strain hhf1, stronger effect = lower value",0.982
same,normalized growth,"locus YBR021W, strain FUR4, stronger effect = lower value",0.965
same,normalized growth,"locus YBR023C, strain chs3, stronger effect = lower value",1
same,normalized growth,"locus YBR171W, strain sec66, stronger effect = lower value",1.02
same,normalized growth,"locus YBR229C, strain ROT2, stronger effect = lower value",0.949
same,normalized growth,"locus YBR231C, strain swc5, stronger effect = lower value",0.962
same,normalized growth,"locus YBR279W, strain paf1, stronger effect = lower value",1.01
same,normalized growth,"locus YCL011C, strain gbp2, stronger effect = lower value",1.01
same,normalized growth,"locus YCL016C, strain dcc1, stronger effect = lower value",0.972
same,normalized growth,"locus YCL029C, strain bik1, stronger effect = lower value",0.931
same,normalized growth,"locus YCL069W, strain vba3, stronger effect = lower value",1.03
same,normalized growth,"locus YCR088W, strain abp1, stronger effect = lower value",1.02
same,normalized growth,"locus YDL005C, strain med2, stronger effect = lower value",1.01
same,normalized growth,"locus YDL035C, strain GPR1, stronger effect = lower value",0.92
same,normalized growth,"locus YDL040C, strain nat1, stronger effect = lower value",1.02
same,normalized growth,"locus YDL074C, strain BRE1, stronger effect = lower value",0.842
same,normalized growth,"locus YDL101C, strain DUN1, stronger effect = lower value",0.939
same,normalized growth,"locus YDL185W, strain tfp1, stronger effect = lower value",0.936
same,normalized growth,"locus YDL192W, strain arf1, stronger effect = lower value",0.887 (active)
same,normalized growth,"locus YDR001C, strain nth1, stronger effect = lower value",1.01
same,normalized growth,"locus YDR069C, strain doa4, stronger effect = lower value",0.98
same,normalized growth,"locus YDR101C, strain arx1, stronger effect = lower value",0.897 (active)
same,normalized growth,"locus YDR137W, strain rgp1, stronger effect = lower value",1.06
same,normalized growth,"locus YDR159W, strain sac3, stronger effect = lower value",1.01
same,normalized growth,"locus YDR162C, strain NBP2, stronger effect = lower value",0.873
same,normalized growth,"locus YDR195W, strain ref2",1.29 [resistant] (active)
same,normalized growth,"locus YDR297W, strain sur2, stronger effect = lower value",0.998
same,normalized growth,"locus YDR318W, strain mcm21, stronger effect = lower value",0.948
same,normalized growth,"locus YDR334W, strain swr1, stronger effect = lower value",0.969
same,normalized growth,"locus YDR335W, strain msn5, stronger effect = lower value",0.968
same,normalized growth,"locus YDR388W, stronger effect = lower value",0.979
same,normalized growth,"locus YDR392W, strain spt3, stronger effect = lower value",0.792
same,normalized growth,"locus YDR502C, strain sam2, stronger effect = lower value",0.984
same,normalized growth,"locus YEL003W, strain gim4, stronger effect = lower value",0.985
same,normalized growth,"locus YEL037C, strain rad23, stronger effect = lower value",1
same,normalized growth,"locus YEL061C, strain CIN8 (second series), stronger effect = lower value",1
same,normalized growth,"locus YER015W, strain faa2, stronger effect = lower value",1
same,normalized growth,"locus YER016W, strain bim1, stronger effect = lower value",1.02
same,normalized growth,"locus YER110C, stronger effect = lower value",0.936
same,normalized growth,"locus YER111C, strain swi4, stronger effect = lower value",1.02
same,normalized growth,"locus YER155C, strain BEM2 (second series), stronger effect = lower value",0.821 (active)
same,normalized growth,"locus YER155C, strain BEM2, stronger effect = lower value",0.992
same,normalized growth,"locus YER167W, strain BCK2, stronger effect = lower value",0.967
same,normalized growth,"locus YFR010W, strain ubp6, stronger effect = lower value",0.957
same,normalized growth,"locus YGL078C, strain dbp3, stronger effect = lower value",1.02
same,normalized growth,"locus YGL086W, strain mad1, stronger effect = lower value",0.964
same,normalized growth,"locus YGL167C, strain pmr1, stronger effect = lower value",1.02
same,normalized growth,"locus YGL173C, strain kem1, stronger effect = lower value",1.01
same,normalized growth,"locus YGL227W, strain vid30, stronger effect = lower value",1.03
same,normalized growth,"locus YGL240W, strain doc1, stronger effect = lower value",0.92
same,normalized growth,"locus YGL248W, strain PDE1, stronger effect = lower value",0.964
same,normalized growth,"locus YGL253W, strain hxk2, stronger effect = lower value",1.01
same,normalized growth,"locus YGR078C, strain PAC10, stronger effect = lower value",0.95
same,normalized growth,"locus YGR135W, strain pre9, stronger effect = lower value",0.99
same,normalized growth,"locus YGR252W, strain gcn5, stronger effect = lower value",0.865
same,normalized growth,"locus YHR013C, strain ard1, stronger effect = lower value",1.08
same,normalized growth,"locus YHR027C, strain rpn1, stronger effect = lower value",0.998
same,normalized growth,"locus YHR030C, strain SLT2, stronger effect = lower value",0.982 and 0.967
same,normalized growth,"locus YHR079C, strain IRE1 (second series), stronger effect = lower value",0.984
same,normalized growth,"locus YHR079C, strain IRE1, stronger effect = lower value",0.958
same,normalized growth,"locus YHR094C, strain hxt1, stronger effect = lower value",0.975
same,normalized growth,"locus YHR129C, strain ARP1, stronger effect = lower value",0.98
same,normalized growth,"locus YHR142W, strain chs7, stronger effect = lower value",0.961
same,normalized growth,"locus YHR200W, strain rpn10, stronger effect = lower value",0.93
same,normalized growth,"locus YIL066C, strain RNR3, stronger effect = lower value",0.925
same,normalized growth,"locus YIL073C, strain SPO22, stronger effect = lower value",0.944
same,normalized growth,"locus YIL125W, strain kgd1, stronger effect = lower value",0.99
same,normalized growth,"locus YIR030C, strain dcg1, stronger effect = lower value",0.979
same,normalized growth,"locus YJL092W, strain hpr5, stronger effect = lower value",1.02
same,normalized growth,"locus YJL095W, strain BCK1 (second series), stronger effect = lower value",0.998
same,normalized growth,"locus YJL095W, strain BCK1, stronger effect = lower value",0.942 and 0.974
same,normalized growth,"locus YJL115W, strain asf1, stronger effect = lower value",0.991
same,normalized growth,"locus YJL129C, strain trk1, stronger effect = lower value",1.17 [resistant] (active)
same,normalized growth,"locus YJL134W, strain LCB3, stronger effect = lower value",0.967
same,normalized growth,"locus YJL154C, strain vps35, stronger effect = lower value",1.02
same,normalized growth,"locus YJL164C, strain tpk1, stronger effect = lower value",0.983
same,normalized growth,"locus YJL166W, strain qcr8, stronger effect = lower value",1.02
same,normalized growth,"locus YJL168C, strain set2, stronger effect = lower value",0.976
same,normalized growth,"locus YJL187C, strain SWE1 (second series), stronger effect = lower value",0.968
same,normalized growth,"locus YJL187C, strain SWE1, stronger effect = lower value",1.02
same,normalized growth,"locus YJR066W, strain TOR1, stronger effect = lower value",0.917
same,normalized growth,"locus YKL009W, strain mrt4, stronger effect = lower value",0.944
same,normalized growth,"locus YKL068W, stronger effect = lower value",1
same,normalized growth,"locus YKL085W, strain MDH1 (second series), stronger effect = lower value",0.991
same,normalized growth,"locus YKL085W, strain MDH1, stronger effect = lower value",0.991
same,normalized growth,"locus YKL160W, strain elf1, stronger effect = lower value",1.01
same,normalized growth,"locus YKL190W, strain CNB1, stronger effect = lower value",0.985
same,normalized growth,"locus YKR001C, strain vps1, stronger effect = lower value",0.877 (active)
same,normalized growth,"locus YKR026C, strain gcn3, stronger effect = lower value",1.03
same,normalized growth,"locus YKR091W, strain srl3, stronger effect = lower value",1.02
same,normalized growth,"locus YLL001W, strain dnm1, stronger effect = lower value",1
same,normalized growth,"locus YLL026W, stronger effect = lower value",1.02
same,normalized growth,"locus YLL041C, strain sdh2, stronger effect = lower value",1
same,normalized growth,"locus YLR027C, strain aat2, stronger effect = lower value",1.01
same,normalized growth,"locus YLR039C, strain RIC1, stronger effect = lower value",1
same,normalized growth,"locus YLR058C, strain SHM2, stronger effect = lower value",0.976
same,normalized growth,"locus YLR102C, strain apc9, stronger effect = lower value",0.985
same,normalized growth,"locus YLR113W, strain HOG1, stronger effect = lower value",1
same,normalized growth,"locus YLR221C, strain rsa3, stronger effect = lower value",1.02
same,normalized growth,"locus YLR258W, strain gsy2, stronger effect = lower value",1.03
same,normalized growth,"locus YLR262C, strain YPT6 (second series), stronger effect = lower value",1.02
same,normalized growth,"locus YLR262C, strain YPT6, stronger effect = lower value",1.06
same,normalized growth,"locus YLR268W, strain sec22, stronger effect = lower value",0.887
same,normalized growth,"locus YLR320W, strain mms22, stronger effect = lower value",0.857 (active)
same,normalized growth,"locus YLR342W, strain FKS1 (second series), stronger effect = lower value",0.944
same,normalized growth,"locus YLR342W, strain FKS1, stronger effect = lower value",1.02
same,normalized growth,"locus YLR357W, strain rsc2, stronger effect = lower value",1.16 [resistant] (active)
same,normalized growth,"locus YLR370C, strain arc18, stronger effect = lower value",1.03
same,normalized growth,"locus YLR371W, strain rom2, stronger effect = lower value",0.861 (active)
same,normalized growth,"locus YLR384C, strain iki3, stronger effect = lower value",1.01
same,normalized growth,"locus YLR418C, strain cdc73, stronger effect = lower value",0.914
same,normalized growth,"locus YML016C, strain PPZ1, stronger effect = lower value",0.956
same,normalized growth,"locus YML032C, strain rad52, stronger effect = lower value",0.836 (active)
same,normalized growth,"locus YML120C, strain ndi1, stronger effect = lower value",1.04
same,normalized growth,"locus YML124C, strain tub3, stronger effect = lower value",0.982
same,normalized growth,"locus YMR058W, strain fet3, stronger effect = lower value",0.988
same,normalized growth,"locus YMR078C, strain ctf18, stronger effect = lower value",0.967
same,normalized growth,"locus YMR125W, strain sto1, stronger effect = lower value",1.02
same,normalized growth,"locus YMR129W, stronger effect = lower value",1.04
same,normalized growth,"locus YMR205C, strain PFK2, stronger effect = lower value",1.03
same,normalized growth,"locus YMR223W, strain ubp8, stronger effect = lower value",0.957
same,normalized growth,"locus YMR231W, strain pep5, stronger effect = lower value",1.01
same,normalized growth,"locus YMR307W, strain GAS1, stronger effect = lower value",0.932
same,normalized growth,"locus YNL067W, strain RPL9B, stronger effect = lower value",0.99
same,normalized growth,"locus YNL071W, strain lat1, stronger effect = lower value",1
same,normalized growth,"locus YNL183C, strain NPR1, stronger effect = lower value",0.935
same,normalized growth,"locus YNL209W, strain ssb2, stronger effect = lower value",0.995
same,normalized growth,"locus YNL233W, strain BNI4, stronger effect = lower value",0.942
same,normalized growth,"locus YNL248C, strain rpa49, stronger effect = lower value",0.681 (active)
same,normalized growth,"locus YNL250W, strain rad50, stronger effect = lower value",0.936
same,normalized growth,"locus YNL271C, strain bni1, stronger effect = lower value",0.97
same,normalized growth,"locus YNL298W, strain CLA4, stronger effect = lower value",0.915
same,normalized growth,"locus YNL307C, strain MCK1, stronger effect = lower value",0.959
same,normalized growth,"locus YNL322C, strain KRE1 (second series), stronger effect = lower value",0.998
same,normalized growth,"locus YNL322C, strain KRE1, stronger effect = lower value",0.99
same,normalized growth,"locus YNR049C, strain mso1, stronger effect = lower value",1.03
same,normalized growth,"locus YNR052C, strain pop2, stronger effect = lower value",0.988
same,normalized growth,"locus YOL012C, strain htz1",0.958
same,normalized growth,"locus YOL147C, strain pex11, stronger effect = lower value",0.952
same,normalized growth,"locus YOR001W, strain rrp6, stronger effect = lower value",0.985
same,normalized growth,"locus YOR061W, strain CKA2, stronger effect = lower value",0.939
same,normalized growth,"locus YOR069W, strain VPS5, stronger effect = lower value",0.984
same,normalized growth,"locus YOR070C, strain gyp1, stronger effect = lower value",0.995
same,normalized growth,"locus YOR080W, strain dia2, stronger effect = lower value",1.01
same,normalized growth,"locus YOR083W, strain WHI5, stronger effect = lower value",0.955
same,normalized growth,"locus YOR106W, strain vam3, stronger effect = lower value",0.987
same,normalized growth,"locus YOR136W, strain idh2, stronger effect = lower value",0.957
same,normalized growth,"locus YOR144C, strain elg1, stronger effect = lower value",0.95
same,normalized growth,"locus YOR184W, strain ser1, stronger effect = lower value",0.836 (active)
same,normalized growth,"locus YOR231W, strain MKK1, stronger effect = lower value",0.983
same,normalized growth,"locus YOR265W, strain rbl2, stronger effect = lower value",0.996
same,normalized growth,"locus YOR270C, strain vph1, stronger effect = lower value",0.934
same,normalized growth,"locus YOR290C, strain snf2, stronger effect = lower value",0.963
same,normalized growth,"locus YOR316C, strain cot1, stronger effect = lower value",0.99
same,normalized growth,"locus YPL051W, strain arl3, stronger effect = lower value",0.992
same,normalized growth,"locus YPL078C, strain atp4, stronger effect = lower value",0.987
same,normalized growth,"locus YPL106C, strain sse1, stronger effect = lower value",0.921
same,normalized growth,"locus YPL240C, strain hsp82, stronger effect = lower value",1.01
same,normalized growth,"locus YPL256C, strain CLN2, stronger effect = lower value",1.03
same,normalized growth,"locus YPR119W, strain clb2, stronger effect = lower value",0.992
same,normalized growth,"locus YPR141C, strain kar3, stronger effect = lower value",1
same,normalized growth,"locus YPR163C, strain tif3, stronger effect = lower value",0.911 (active)
same,normalized growth,"locus YPR167C, strain met16, stronger effect = lower value",0.995
same,normalized growth,"strain wtn01, stronger effect = lower value",0.902
